Source: PubChem (several laboratories)
DAX1 inh-1 – NR0B1 (DAX1) inhibition; P51843; HEK293 Gal4-DAX1 luciferase reporter, luminescence; inhibition, % at 6.75 µM; 340,000 tested, 0.99% active;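 active = inhibition above the mean over all tested compounds plus 3 SD, cut at about 4.2% in these data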;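 note: inhibition shows as a rise in luminescence from relieved DAX1 repression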
Target sequence (P51843 207-470 limits assumed): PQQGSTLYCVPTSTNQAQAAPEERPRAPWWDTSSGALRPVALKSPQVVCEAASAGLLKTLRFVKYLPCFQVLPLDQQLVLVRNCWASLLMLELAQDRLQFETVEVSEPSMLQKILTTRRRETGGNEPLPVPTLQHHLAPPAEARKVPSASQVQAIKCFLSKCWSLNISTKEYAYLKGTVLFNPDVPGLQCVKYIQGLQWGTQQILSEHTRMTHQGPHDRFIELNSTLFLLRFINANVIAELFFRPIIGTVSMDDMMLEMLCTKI
hgDAF-12 ag – hgDAF-12 agonism, primary luciferase screen | activation, % at 6.8 µM | HEK293 GAL4-hgDAF12 UAS-luciferase reporter, agonist luminescence; normalized to butyrate control | 370,000 tested, 1.8% active;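 active = activation above a cutoff set at the mean of all screened compounds plus 3 SD, cut at about 10% in these data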
ssDAF12 agonist – S. stercoralis DAF-12 activation, primary screen. 370,000 tested, 1% active. activation, % at 6.8 µM. HEK293 ssDAF-12/GRIP1 lit1-tk-luc reporter, luminescence; % of 3 µM dafachronic acid response. AID 652126;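 active = activation above the mean over all tested compounds plus 3 SD, cut at about 0.9% in these data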
DAX1 inh-2 – blocks DAX1 repression of SF-1 activated StAR promoter. 370,000 tested, 1.1% active. AID 652010. inhibition, % at 6.8 µM. HEK293T StAR-luciferase reporter, SF-1/DAX-1 repression relief;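 active = inhibition above the mean over all tested compounds plus 3 SD, cut at about 3.6% in these data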;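 note: higher inhibition means more luminescence from relief of DAX-1 repression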
hcDAF12 agonist – activates DAF-12 receptor from parasite H. contortus; activation, % at 6.8 µM; 370,000 tested, 1.4% active; HEK293 hcDAF-12 lit1-tk-luc reporter, luminescence; 0% DMSO, 100% Δ7-dafachronic acid;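 active = activation above the mean of all tested compounds plus 3 SD, cut at about 5.5% in these data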
PolyA inh – blocks polyadenylation in yeast reporter cells; AID 1875; activity score, % at 12 µM; 300,000 tested, 0.02% active; S. cerevisiae SKY197-pL101 polyadenylation reporter, beta-gal luminescence; efflux-impaired pdr1/pdr3 knockout yeast; score 100 = 6 SD above DMSO;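 active = lowest replicate activity score at least 50, where 100 means six control SD above control mean; inconclusive = lowest score under 50 but half or more replicates reach 50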;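 note: yeast exposed to compound for 9 h at 30 °C; higher score means more reporter readthrough which indicates perturbed polyadenylation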
A number is an active result; - = inactive; ? = inconclusive; . = no result given. Sampled rows, rich in hits. Any-hit rate of the full collection: about 4.1%.

SMILES	DAX1 inh-1	hgDAF-12 ag	ssDAF12 agonist	DAX1 inh-2	hcDAF12 agonist	PolyA inh
CCCCc1nc2cc(C(=O)N3CCC(O)CC3)ccc2o1	-	10.9	1.0	-	6.2	-
Cn1ccsc1=NC(=O)c1cc(S(=O)(=O)N2CCOCC2)ccc1F	-	-	-	-	-	-
Cc1nnc(SCC(=O)Nc2cc(S(=O)(=O)N3CCOCC3)ccc2C)s1	-	-	-	-	-	.
CC(C)CN1C(=O)[C@@]2(CC(=O)N(C)C2c2ccccc2)c2cc(-n3cc(C(C)(C)O)nn3)ccc21 (stereo partly drawn)	.	-	-	-	-	.
O=C(NCCc1ccccc1)c1cnc2sccn2c1=O	-	11	-	-	-	-
CN(CC1CCOCC1)C(=O)CC1C(=O)NCCN1CC1CCCCC1 (stereo not drawn)	5.7	-	-	-	-	-
Cn1cccc1C(=O)C(=O)Nc1ccccc1	-	12.5	1.0	3.8	-	-
Cc1cccc(C)c1N=Nc1c(C)cc(O)cc1C	-	-	-	-	-	-
O=C(NC(=S)Nc1ccccc1Br)C1CC1	-	-	-	-	-	-
CCOC(=O)[C@]12CCC=C1N(Cc1ccc3c(c1)OCO3)C(=O)[C@H](CC(=O)N1CCC(c3ccccc3)CC1)C2	.	-	-	-	-	.
CCCCc1nc2cc(C(=O)NCc3cc(C)n(C)n3)ccc2o1	-	-	-	-	6.2	-
NC(=O)CCn1c(C(=O)c2cc(Cl)c(N)c(Cl)c2)c2ccccc2[n+]1[O-]	-	-	-	-	-	-
Cc1cccc(C2NC(=O)c3c(sc(C)c3C)N2)c1O (stereo not drawn)	-	-	1.4	-	-	?
COc1cc2c(cc1NC(=O)C(C)OC(=O)/C=C/c1ccc(OC(F)F)cc1)oc1ccccc12 (stereo not drawn)	-	-	-	-	8.2	-
Cc1[nH]n(C(N)=S)c(=O)c1N=Nc1ccc(S(=O)(=O)N2CCCC2)cc1	-	-	-	-	-	-
O=C(Nc1ccnn1C1CCN(Cc2c[nH]c3ccccc23)CC1)c1ccccc1	-	-	-	-	6.2	-
Oc1[nH]c2ccc(Br)cc2c1N=Nc1ccc(F)cc1	-	-	-	-	-	-
COc1ccc(C(=O)N2C(=S)NC(=O)/C2=C\c2ccc(C)cc2)cc1	-	12	-	-	-	-
C/C(=N\NC(=O)c1cccc([N+](=O)[O-])c1)c1ccncc1	-	-	-	-	-	-
CCc1ccc(NC(=O)C(=O)N/N=C(\C)CC(=O)NCc2ccc(Cl)cc2)cc1	-	-	-	-	-	-
COC(=O)C(Cc1ccccc1)NC(=O)c1ccc(C)cc1 (stereo not drawn)	-	-	1.3	-	-	-
Cc1ccc(C(=O)NC(=S)N(C)C2CCCCC2)cc1	-	10.5	-	-	-	-
COc1ccc(Cl)cc1N1C(=O)/C(=C\c2sccc2C)N=C1SCC(=O)NC1CC1	-	-	-	-	-	-
CCCNC(=O)Cn1cc(S(=O)(=O)N2CCCC2)c(S(=O)(=O)N2CCCC2)c1	-	-	-	3.9	-	-
O=C(Nc1ccc2c(c1)OCCO2)c1ccccc1	-	.	.	.	.	-
SMILES	DAX1 inh-1	hgDAF-12 ag	ssDAF12 agonist	DAX1 inh-2	hcDAF12 agonist	PolyA inh
Cc1ccccc1-c1nnc(SCC(=O)N2CCCC2)o1	-	11	-	-	-	-
COc1cccc(NC(=O)CSc2nnc(-c3ccc(C)cc3)o2)c1	6.1	11.2	-	6.5	-	-
O=[N+]([O-])c1ncccc1OCc1ccccc1Br	-	-	-	-	-	-
CCCC(=O)Nc1ccc(-c2csc(-c3cccnc3)n2)cc1	-	-	-	-	-	-
CC(C)(O)C(=O)N=Nc1c(O)[nH]c2ccccc12	-	10.5	-	-	-	-
Cc1ccc(C)c(NC(=S)NC2CC3CCC(C2)N3Cc2ccco2)c1 (stereo not drawn)	-	-	1.6	-	-	-
O=C1NC(=O)C2(Br)Nc3ccc(Br)cc3C(=O)C2N1 (stereo not drawn)	-	-	-	-	-	.
COC(=O)[C@]1(CNC(=O)NCCc2ccc(OC)c(OC)c2)CC(=O)N(C)[C@@H]1c1ccccc1	.	-	-	-	-	.
Cc1ccn2c(C(=O)c3ccc(Cl)cc3)cnc2c1	-	13	-	3.9	-	-
C[C@@H]1OC(C2CCCCC2)N(C)[C@H]2C[C@H]3c4cc(-c5ccc6c(c5)OCO6)ccc4CCN3C[C@@H]12 (stereo partly drawn)	.	-	-	-	-	.
Cc1cc(-c2nc3ncccc3o2)ccc1NC(=O)CC(C)C	-	-	-	3.9	-	-
Clc1c(-c2ccccc2)nc2ccccn12	-	-	1.6	-	-	-
COC(=O)c1c(-c2ccc(OC)cc2)sc2ccc(OC)cc12	-	-	1.6	-	-	.
Cc1ccc(NC(=O)OCCCN2C(=O)CCC23CCC(C)CC3)cc1 (stereo not drawn)	.	-	-	-	-	.
Cc1nc(-c2noc(-c3ccccc3Cl)n2)c(C(F)(F)F)o1	-	-	-	-	-	-
O=C(Oc1ccc2ccccc2c1Cl)N1CCCCCC1	-	-	-	4.1	-	?
Cc1ccc(O)c(C2=Nc3ccccc3N=C(c3ccc([N+](=O)[O-])cc3)C2)c1	-	-	1.0	-	-	-
O=C(C[n+]1ccc2ccccc2c1)c1ccccc1	4.8	-	-	-	-	-
O=c1oc2ccccc2cc1-c1cn2ccccc2n1	-	-	-	-	-	-
CC(C)(C)c1cc(NC(=O)C2CCCO2)no1 (stereo not drawn)	-	-	1.4	-	-	-
O=C(O)c1ccccc1N1C(=O)c2cccc3cccc(c23)C1=O	-	-	-	-	-	-
COC(=O)c1cccc(NC(=O)CSc2nnc(COc3ccc(C#N)cc3)n2-c2ccccc2)c1	5.1	-	-	-	-	-
O=C(Nc1ccc(F)cc1)OCc1cn(Cc2ccccc2Cl)nn1	.	-	-	-	-	.
COc1ccc(CCNC(=O)c2cccnc2Cl)cc1OC	6.3	-	-	-	-	-
O=C(O)c1ccc(/C=N/Nc2ccc(C(F)(F)F)cn2)cc1	-	18.6	3.4	4.2	6.0	-
C=CCN1[C@H](C)[C@H](c2ccccc2)Oc2cc(Br)ccc2S1(=O)=O	.	-	-	-	-	.
CC1(C)CC(=O)C2=C(C1)Nc1cc3c(cc1C2c1ccc2c(c1)OCO2)OCO3 (stereo not drawn)	5.3	-	-	-	-	-
